Experimental findings from PubChem BioAssay AID2073 (Sanford-Burnham Center for Chemical Genomics, 2009) are described below.

About 570 (0.2%) of roughly 290,000 compounds were called active. Not shown: some 1% with an inconclusive outcome. No stated cut-off is given here; in the data, active means inhibition mostly above about 51% (no sharp cut-off); inconclusive means no clear call, values can overlap the other calls; inactive means mostly below about 53%. For the sample, actives were picked, then their nearest neighbours and some compounds at random.

What is called inhibition is the drop in the measured response relative to a control, in per cent.

The target in this assay is Voltage-dependent N-type calcium channel subunit alpha-1B (Homo sapiens) (UniProt Q00975). Kind of assay: inhibitors of Mint1-CaV2.2 protein interaction, biochemical, HTRF (AID 2073). As to conditions: at 20 µM, stronger effect = higher value. On the technique in general: TR-FRET usually uses a lanthanide donor and a delayed reading to cut background.
Where [1] appears, read: measured here: average of repeat tests.

Chain of Voltage-dependent N-type calcium channel subunit alpha-1B (Homo sapiens) (Q00975 whole entry, looked up): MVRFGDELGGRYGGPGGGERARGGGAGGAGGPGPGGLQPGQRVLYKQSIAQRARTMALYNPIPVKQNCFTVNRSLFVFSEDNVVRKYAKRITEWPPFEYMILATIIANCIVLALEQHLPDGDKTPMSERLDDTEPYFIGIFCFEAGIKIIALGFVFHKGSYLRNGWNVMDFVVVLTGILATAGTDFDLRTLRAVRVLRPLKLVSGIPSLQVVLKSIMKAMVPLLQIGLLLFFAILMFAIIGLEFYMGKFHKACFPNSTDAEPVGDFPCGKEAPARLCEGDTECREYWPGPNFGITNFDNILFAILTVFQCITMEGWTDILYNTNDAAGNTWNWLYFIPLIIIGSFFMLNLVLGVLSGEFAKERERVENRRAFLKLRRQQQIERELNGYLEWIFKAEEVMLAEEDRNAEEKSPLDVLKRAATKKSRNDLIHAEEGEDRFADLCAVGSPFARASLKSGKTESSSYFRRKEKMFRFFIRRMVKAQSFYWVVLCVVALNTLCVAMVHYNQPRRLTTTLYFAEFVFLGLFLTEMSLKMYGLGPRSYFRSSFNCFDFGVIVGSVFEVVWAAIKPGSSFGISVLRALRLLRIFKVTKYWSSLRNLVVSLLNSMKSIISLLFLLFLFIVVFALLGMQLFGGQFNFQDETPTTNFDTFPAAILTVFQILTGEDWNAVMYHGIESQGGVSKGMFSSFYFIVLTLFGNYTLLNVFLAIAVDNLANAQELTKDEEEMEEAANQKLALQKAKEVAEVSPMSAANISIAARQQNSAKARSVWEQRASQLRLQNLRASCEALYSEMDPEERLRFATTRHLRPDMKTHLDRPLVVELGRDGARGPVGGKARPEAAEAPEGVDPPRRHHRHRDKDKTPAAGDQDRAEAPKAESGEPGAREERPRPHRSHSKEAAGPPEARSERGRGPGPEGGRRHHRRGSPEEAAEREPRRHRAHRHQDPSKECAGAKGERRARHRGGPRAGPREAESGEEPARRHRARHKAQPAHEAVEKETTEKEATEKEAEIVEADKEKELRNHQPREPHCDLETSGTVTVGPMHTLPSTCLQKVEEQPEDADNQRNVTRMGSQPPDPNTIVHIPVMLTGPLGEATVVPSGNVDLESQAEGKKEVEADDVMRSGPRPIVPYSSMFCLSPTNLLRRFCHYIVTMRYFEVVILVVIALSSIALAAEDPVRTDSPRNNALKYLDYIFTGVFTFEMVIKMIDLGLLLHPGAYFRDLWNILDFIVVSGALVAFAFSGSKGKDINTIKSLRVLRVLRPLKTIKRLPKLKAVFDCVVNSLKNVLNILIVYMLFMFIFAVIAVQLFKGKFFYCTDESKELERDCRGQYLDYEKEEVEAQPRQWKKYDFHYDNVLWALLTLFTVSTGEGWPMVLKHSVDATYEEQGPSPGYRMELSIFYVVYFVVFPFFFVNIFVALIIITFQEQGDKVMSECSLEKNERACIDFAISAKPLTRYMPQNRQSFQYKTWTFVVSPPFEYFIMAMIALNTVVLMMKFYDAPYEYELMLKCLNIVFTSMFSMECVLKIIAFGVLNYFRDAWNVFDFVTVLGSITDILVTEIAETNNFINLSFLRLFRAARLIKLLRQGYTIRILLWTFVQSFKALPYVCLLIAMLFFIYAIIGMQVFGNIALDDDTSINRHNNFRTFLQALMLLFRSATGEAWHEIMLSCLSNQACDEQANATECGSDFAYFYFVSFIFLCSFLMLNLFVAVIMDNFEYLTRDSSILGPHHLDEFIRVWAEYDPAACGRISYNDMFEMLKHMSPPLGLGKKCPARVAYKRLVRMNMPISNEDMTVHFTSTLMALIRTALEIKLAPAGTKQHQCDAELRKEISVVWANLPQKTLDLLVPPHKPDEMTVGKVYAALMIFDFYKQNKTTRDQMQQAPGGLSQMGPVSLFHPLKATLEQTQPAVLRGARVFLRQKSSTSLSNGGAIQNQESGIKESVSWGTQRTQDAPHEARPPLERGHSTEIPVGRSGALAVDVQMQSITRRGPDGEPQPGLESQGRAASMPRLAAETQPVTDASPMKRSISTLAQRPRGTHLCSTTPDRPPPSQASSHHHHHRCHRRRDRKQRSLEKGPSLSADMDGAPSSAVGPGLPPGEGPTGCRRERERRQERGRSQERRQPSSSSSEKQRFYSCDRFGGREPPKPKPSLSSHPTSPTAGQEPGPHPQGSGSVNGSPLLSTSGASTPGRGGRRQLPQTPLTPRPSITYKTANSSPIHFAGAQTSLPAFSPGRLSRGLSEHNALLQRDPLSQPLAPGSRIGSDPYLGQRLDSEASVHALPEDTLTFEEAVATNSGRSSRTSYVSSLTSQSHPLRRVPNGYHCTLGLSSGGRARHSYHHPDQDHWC

As for `COC(=O)c1c(C)oc(C)c1S(=O)(=O)N(Cc1ccccc1)C(C)C`, the inhibition was -16.1% (inactive). `COC(=O)Nc1nc2ccc(-c3n[nH]c(=O)c4ccccc34)cc2[nH]1`: the inhibition is -0.4% (inactive).

With `Cc1cc(Br)ccc1OCCN1CCCC1`, the inhibition was 1.2% (inactive). As to `O=C(c1ccc(COc2ccc(F)cc2)o1)n1cc(Br)cn1`, the inhibition was 8% (inactive).

In the case of `Clc1ccc(N=c2ssnc2Cl)nc1`, the inhibition was 38.2% (inactive). For `O=C(O)CCCCC1CCSS1` (stereo not given), the inhibition is 101% (active).

As for `Cc1ccc2c(c1)N(CCCC(=O)NCc1ccc3c(c1)OCO3)C(=O)CO2`, the inhibition was 9.3% (inactive). With `CC1(C)CC(=O)C=C(NNC(=O)C2CCCCC2)C1`, the inhibition was 1.6% (inactive). For the compound `Nc1cc([N+](=O)[O-])ccc1O`, the inhibition is 2.9% (inactive). As to `N#CC1=C2SCN(c3ccccc3)CN2C(=O)CC1c1cccs1` (stereo not given), the inhibition was 74% (inactive). The inhibition under setting [1] was found to be 42.2%. As for `O=C(/C=C/c1ccco1)Nc1nc(-c2ccccc2)cs1`, the inhibition was 26.4% (inactive). Turning to `COc1ccc(Nc2c(-c3ccc(OC)cc3)nc3cnccn23)cc1`, the inhibition was -9.1% (inactive). For `N#Cc1ccsc1NC(=O)CSc1nnnn1-c1ccc(O)cc1`, the inhibition is 50.6% (active). Turning to `Cc1c(Cl)cccc1NS(=O)(=O)c1ccc2c(c1)C1C=CCC1C(c1ccc(C(=O)O)cc1)N2` (stereo not given), the inhibition was 61% (inactive). Under setting [1], the inhibition was found to be 29.1%.

Turning to `Cc1ccsc1/C=C/C1=Cc2c(sc(NC(=O)CSc3n[nH]c(N)n3)c2C#N)C(C)(C)C1`, the inhibition was 20.6% (inactive). For `CCOC(=O)C1=C(O)c2ccccc2C(=O)/C1=C\c1ccc(CC)cc1`, the inhibition was 54.8% (active).

Take `COc1ccc(Nc2nc(-c3c(C)nc4ncccn34)cs2)cc1`: the inhibition is 55.6% (active).

Turning to `COc1ccc(N2Cc3ccc(C(=O)N/N=C\c4ccc(O)cc4O)cc3C2)cc1`, the inhibition was 68.9% (inactive). Also, under setting [1], the inhibition is 29.4%. With `CN1CCN(c2c(F)cc3c(=O)c(C(=O)O)cn4c3c2OCN4C)CC1`, the inhibition was 33.2% (inactive). Take `O=C1NC(=O)/C(=C/c2ccc(N3CCOCC3)o2)N1`: the inhibition was 52.2% (inactive). Further, the inhibition under setting [1] is 3.9%. The matching figures for `N#CC1=C(N)SC(N)=C(C#N)C1c1ccc([N+](=O)[O-])cc1`: 68.2% (inactive) and 5%. On to `Cc1ccc(/C=C2\SC(=S)N(/N=C/c3cc([N+](=O)[O-])ccc3O)C2=O)o1`, for which the inhibition was 73.2% (active). As for `Cc1c(C(=O)/C=C/c2cccs2)oc2ccc(F)cc12`, the inhibition was -6.1% (inactive). Regarding `Cc1cc2ccccn2c1C(=O)c1ccc(N/N=C/c2ccc(C(=O)O)cc2)c([N+](=O)[O-])c1`, the inhibition was 69.4% (active). On to `Nc1c(Cl)ncnc1N/N=C/c1ccncc1`, for which the inhibition is -9.8% (inactive).

`COc1ccc(CNC(=O)Cn2nc([N+](=O)[O-])c(Br)c2C)cc1`: the inhibition is 2.9% (inactive). On the same count and under the same terms, the value for `COc1ccc(NC2CCCN(C(=O)c3csc(C(C)C)n3)C2)cc1OC` (stereo not given) was -10% (inactive); that for `COc1cc(CNc2ccc3[nH]c(=O)[nH]c3c2)cc(Br)c1OCC(=O)NC(C)(C)C` was -33% (inactive); that for `CCNC(=O)COC(=O)c1ccc(-n2nc(C)cc2C)cc1` was 5.8% (inactive). As for `Cc1nc2sc(C(c3cccc(F)c3)N3CCN(C(=O)c4ccco4)CC3)c(O)n2n1` (stereo not given), the inhibition is 3.9% (inactive). In the case of `CCc1ccc(OCC(=O)NC(NC(=S)Nc2ccccc2C)C(Cl)(Cl)Cl)cc1` (stereo not given), the inhibition is -12.1% (inactive). For `Fc1ccccc1N1CCN(C2CCCN(Cc3ccccc3C(F)(F)F)C2)CC1` (stereo not given), the inhibition was -0.4% (inactive).

With `CCOC(=O)C1C(=O)NC(SC)=C(C#N)C1c1ccccc1F` (stereo not given), the inhibition was -5.1% (inactive).

Take `NC(=O)CCC(NS(=O)(=O)c1ccc(Cl)cc1)C(=O)NCc1ccccc1` (stereo not given): the inhibition is -16.2% (inactive). `O=S(=O)(Cc1ccccc1)N1CCN(c2ncccn2)CC1`: the inhibition was 7.7% (inactive). In the case of `Cc1ccccc1OCC(=O)OC(C(=O)c1ccccc1)c1ccccc1` (stereo not given), the inhibition is 12.2% (inactive).

Regarding `COc1ccc(C2CC(=O)N3CN(c4ccc(C)c(Cl)c4)CSC3=C2C#N)cc1` (stereo not given), the inhibition was 80.8% (inactive). Moreover, under setting [1], the inhibition worked out at 11.1%.

Regarding `O=C(Nc1nc(-c2ccco2)c(-c2ccco2)s1)C1CCC1`, the inhibition was 58.1% (inactive). Further, the inhibition under setting [1] was found to be 1.4%. On to `CC(C)CC(=O)N1CC(C)N(C(=O)CC(C)C)CC1C` (stereo not given), for which the inhibition is 4.2% (inactive). For the compound `Cc1c(NC(=O)C2(C)CCCCC2)c(=O)n(-c2ccccc2)n1C`, the inhibition was -0.1% (inactive).

Consider `O=C(N/N=C/c1ccoc1)c1cc(O)cc(O)c1`, for which the inhibition was 18.3% (inactive). Turning to `O=C(COC(=O)/C=C/c1ccc(F)cc1)NCc1ccco1`, the inhibition was 8.8% (inactive). As for `CCn1ccnc1CN(C)C(=O)c1ccc(OC2CCN(CCc3ccccc3)CC2)cc1`, the inhibition was 6.5% (inactive). Same read-out and setting: the value for `O=C(CSc1nnc(-c2ccco2)n1-c1ccccc1)NCC1CCCO1` (stereo not given) was 9.9% (inactive).

`O=C(N/N=C\C=C\c1ccco1)c1cc(-c2ccc3ccccc3c2)n[nH]1`: the inhibition was 80.2% (inactive). Besides, the inhibition under setting [1] is 9.6%. For the compound `O=C(O)CC(C(=O)O)N1C(=O)/C(=C/C=C/c2ccco2)SC1=S` (stereo not given), the inhibition is 27.4% (inactive). Regarding `O=C(/C=C/c1ccc(Br)o1)NCc1ccccc1`, the inhibition is 76.8% (inactive). In addition, the inhibition under setting [1] was determined as 13.4%.

For `Cc1ccc(-n2ncc3c2CCCC3NC(=O)CCn2ccnc2C)cc1C` (stereo not given), the inhibition was -3.7% (inactive). In the case of `CN(c1ccccc1)c1ccc(/C=C(\CCC(=O)O)c2nc3ccccc3s2)cc1[N+](=O)[O-]`, the inhibition is 54.7% (active). `Cc1ccc(-c2cc(-c3ccco3)c3c(N)c(C(=O)NN)oc3n2)cc1`: the inhibition is 55.5% (inactive). Besides, under setting [1], the inhibition came to 31.3%. As for `N#Cc1c(N)sc2c1CCN(CCc1ccccc1)C2`, the inhibition was 3.3% (inactive). With `CCC(C)(C)n1nnnc1C(c1cc2ccc(OC)cc2[nH]c1=O)N1CCc2ccccc21` (stereo not given), the inhibition is 19.3% (inactive). On to `Cc1nc2c(c(=O)n1Cc1ccco1)c1nc3ccccc3nc1n2Cc1ccccc1`, for which the inhibition was 50.6% (active). Consider `Cc1[nH]n(C(N)=S)c(=O)c1N=Nc1cccc([N+](=O)[O-])c1C`, for which the inhibition is 14.9% (inactive). Same read-out and setting: next, `CCCn1cnc2cc(NC(=O)c3ccco3)ccc21`: 10.4% (inactive); `O=C(Cn1c(-c2ccco2)nc2ccccc21)N1CCCCC1`: -14.9% (inactive); `O=C1NN(c2ccccc2)C(=O)/C1=C\c1ccc(-c2cc([N+](=O)[O-])ccc2O)o1`: 31.4% (inactive). With `CC(=O)Cn1cnc2c(sc3nc(C)cc(C)c32)c1=O`, the inhibition is -5.8% (inactive). Consider `COC(=O)c1cc(O)c(O)c(O)c1`, for which the inhibition was -68.3% (inactive). `COc1ccc(N2C(=O)C(Cl)=C(Oc3cccc(OC)c3)C2=O)cc1`: the inhibition was 56.7% (active). For `CCOC(=O)C1=C(Cc2ccc(F)cc2)C(=O)c2ccccc2C1=O`, the inhibition was 76% (inactive). In addition, the inhibition under setting [1] is 27.8%. `CCCN1CCC(=O)N([C@H](CO)c2ccccc2)CC1`: the inhibition is 5.6% (inactive). Consider `Cn1nnc2cc(NC(=O)N3CCN(c4ccccn4)CC3)ccc21`, for which the inhibition is -0.5% (inactive). Still for that read-out and setting: the value for `C(=C\c1ccco1)/c1nc2ccccc2[nH]1` was 65.6% (active). On the same count and under the same terms, the value for `COCCn1c(SCc2cccnc2)nnc1-c1c[nH]c2ccccc12` was -0.4% (inactive); that for `CC(=O)CC1(O)C(=O)Nc2ccccc21` (stereo not given) was 33.4% (inactive); that for `COc1ccc(NC(=O)C2=C(C)NC(=O)NC2c2ccccc2[N+](=O)[O-])cc1` (stereo not given) was -2.6% (inactive). Regarding `Oc1c(C=Nc2ccccc2)sc(=S)n1Cc1ccccc1`, the inhibition was -4.9% (inactive). The same measure, in the same setting: next, `Cc1cccc(Oc2sc(C(=O)c3ccccc3)c(N)c2C#N)c1C`: 4.2% (inactive). Consider `Cc1ccc(C(=O)N/C(=C\c2ccc(-c3cccc([N+](=O)[O-])c3)o2)C(=O)NCCCN2CCOCC2)cc1`, for which the inhibition was -1.4% (inactive). In the case of `COc1ccccc1CN(C)C(=O)c1cnc(C)cn1`, the inhibition is 5.7% (inactive).

`Cc1cc(=O)c2ccc(Cl)cc2[nH]1`: the inhibition was 0.7% (inactive). Take `CC(=O)Oc1ccc2c(=O)c(/C=N/c3cc(=O)[nH]c(=S)[nH]3)coc2c1`: the inhibition is 23.2% (inactive). For the compound `CN(C(=S)Nc1ccc(Oc2ccccc2)cc1)c1ccc(O)cc1`, the inhibition was 11% (inactive). Turning to `Cc1c(CCO)c(=O)n2c([nH]c3ccccc32)c1C#N`, the inhibition was -2.7% (inactive). For `Cc1nc(C(C)N(C)Cc2nc(Cc3ccccc3F)no2)c(C)s1` (stereo not given), the inhibition is -15.7% (inactive). Turning to `CCOC(=O)c1sc(NC(=O)CCCCCN2C(=O)c3cccc4cccc(c34)C2=O)nc1C`, the inhibition was 52.5% (active). `CCOC(=O)C1=C(Cc2ccc(Cl)cc2)C(=O)c2ccccc2C1=O`: the inhibition is 66.8% (inactive). For the same compound, under setting [1], the inhibition is 19.3%. As to `CN(C)c1nc(=NCc2ccco2)ss1`, the inhibition was 67.8% (active).

For `Cc1cc2cc(C(c3nnnn3CC3CCCO3)N3CCCc4ccccc43)c(=O)[nH]c2cc1C` (stereo not given), the inhibition was 70% (active). The same measure, in the same setting: the value for `COc1cccc(C(=O)NC2CC3CCCC(C2)N3CC(=O)Nc2ccc(N(C)C)cc2)c1` (stereo not given) was -12.2% (inactive). On to `N#Cc1c(Nc2ccccc2)c(/C=N/NCCO)c[nH]c1=O`, for which the inhibition was -20.2% (inactive).

Consider `O=c1cc(O)c2sc(Nc3ccc(Cl)c(F)c3)nc2[nH]1`, for which the inhibition was 66.1% (inactive). Besides, the inhibition under setting [1] stood at 31.6%.

`CC1(C)OC(=O)C(=CNc2ccccc2)C(=O)O1`: the inhibition was -0.4% (inactive). On to `COc1ccc(CNC(=O)Cc2cn(C)c3ccccc23)c(OC)c1`, for which the inhibition was 5.9% (inactive).

Regarding `COc1cccc(-c2nn(-c3ccccc3)cc2C(=O)O)c1`, the inhibition is 1.6% (inactive).

For the compound `Cc1ncoc1C(=O)Nc1ncc([N+](=O)[O-])s1`, the inhibition is 68% (active). Consider `O=C(COc1ccccc1[N+](=O)[O-])N/N=C/C=C/c1ccco1`, for which the inhibition was 4.5% (inactive). Regarding `O=C(CSc1nnc(SCc2ccccc2)s1)N/N=C/C=C\c1ccco1`, the inhibition was 79.7% (inactive). The inhibition under setting [1] was found to be 18.4%. For `COc1ccccc1CNC(=O)c1ccc(Br)o1`, the inhibition was -2% (inactive). Regarding `COC(c1ccccc1)c1nnc(CCC(=O)NCc2ccc3ncccc3c2)o1` (stereo not given), the inhibition is 50% (active).
